Results with a measured potency or affinity are listed apart. Results filed as inconclusive are left out. Calls of active or inactive are those of the source.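 The calls were made as follows: active = in every test run, a fitted half-maximal concentration for signal decrease at or below twice the highest tested concentration; inconclusive = runs disagree, flat 30 to 70% decrease, or poor fit; inactive = the rest.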
assay: activation of miR-122 Renilla sensor silencing – cell-based, Huh7 psiCHECK-miR122, Renilla luciferase, cherry-picked, dose response (AID 651956); settings: Huh7 psiCHECK-miR122 Renilla luciferase reporter, 48 h; series mostly up to 35 µM; activity change, negative = signal decrease: at the top concentration;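 also: Renilla luciferase from a miR-122 sensor reporter so lower signal means miR-122 activation; 0% = median neutral control wells and -100% = median positive control wells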

Row | Compound | activity change, negative = signal decrease
1 | CC(=O)Nc1ccc2c(c1)C(=O)N(C)[C@H]1CC[C@@H](CC(=O)NCc3ccc4c(c3)OCO4)O[C@@H]1CO2 | -26.6% [at 30 µM] (inactive)
2 | Cn1c(-c2ccc(N)cc2)nc2ccccc21 | 38.5% (inactive)
3 | CCOC(=O)c1nc(C)n(-c2ccc(Cl)cc2Cl)n1 | -7.11% (inactive)
4 | C[C@H](CO)N1C[C@H](C)[C@H](CN(C)S(=O)(=O)c2ccc(F)cc2)Oc2ccc(NS(C)(=O)=O)cc2C1=O | -31.1% (inactive)
5 | CCCCN1C=C(C(=O)OC)C(c2ccccc2C(F)(F)F)C(C(=O)OC)=C1 | 40.1% (inactive)
6 | COC(=O)c1cc(NS(=O)(=O)c2ccc3c(c2)CCC(=O)N3)cc(C(=O)OC)c1 | 33.3% (inactive)
7 | COc1cc(N)c(Cl)cc1NC(=O)c1ccccc1 | -28% (inactive)
8 | O=C(c1cccnc1)N1C[C@H]2[C@@H](c3ccccc31)[C@H](CO)N2C(=O)Nc1ccccc1 | -24.8% (inactive)
9 | COc1ccc(CN2CCOC2=O)cc1OC | 60.2% (inactive)
10 | O=C(c1ccccc1)N1C[C@H]2[C@@H](c3ccccc31)[C@@H](CO)N2C(=O)CN1CCOCC1 | 121% (inactive)
11 | CCNC(=O)Nc1ccc2c(c1)C(=O)N(C)[C@H]1CC[C@H](CC(=O)NCCN3CCCC3)O[C@@H]1CO2 | 16.7% (inactive)
12 | CCNC(=O)C[C@@H]1CC[C@@H]2[C@@H](COc3ccc(NC(=O)c4ccccc4)cc3C(=O)N2C)O1 | 57.6% (inactive)
13 | C[C@H](O)C#Cc1ccc2c(c1)O[C@@H](CN(C)Cc1ccc(-c3ccccc3)cc1)[C@H](C)CN([C@H](C)CO)S2(=O)=O | 45.2% (inactive)
14 | COc1ccc(-c2cn3c(C)c(C(=O)Nc4cccc(NC(C)=O)c4)sc3n2)cc1 | 1.92% (inactive)
15 | COc1ccc(CN2CCc3c([nH]c4ccccc34)C2)c(OC)c1C | -17.6% (inactive)
16 | Cc1nc(C)c(C(=O)Nc2ccc(Oc3ccccc3)cc2)o1 | -16.7% (inactive)
17 | COc1ccc(NC(=O)Cn2nnc(C(=O)NCc3ccccc3OC)c2N)cc1Cl | 48.8% (inactive)
18 | CN1C(=O)c2cc(NC(=O)Nc3ccc(Cl)cc3)ccc2OC[C@H]2O[C@H](CC(=O)NCCN3CCCCC3)CC[C@H]21 | -3.5% [at 30 µM] (inactive)
19 | Cc1c(CC(=O)NCCCC(=O)O)c(=O)oc2cc3occ(-c4ccccc4)c3cc12 | -37.3% (inactive)
20 | Cc1cc(C)cc(NC(=O)Nc2ccc3c(c2)C(=O)N(C)[C@@H]2CC[C@H](CC(=O)O)O[C@@H]2CO3)c1 | 73.4% (inactive)
21 | CNC(=O)C[C@@H]1CC[C@@H]2[C@H](COc3ccc(NC(=O)c4cccc(OC)c4)cc3C(=O)N2C)O1 | 16.2% (inactive)
22 | CCCNC(=O)C[C@@H]1CC[C@H]2[C@H](COc3ccc(NC(=O)c4ccc(C(F)(F)F)cc4)cc3C(=O)N2C)O1 | 0% (inactive)
23 | C=CCNC(=S)NNC(=O)c1cccn(Cc2ccc(Cl)c(Cl)c2)c1=O | -25.4% (inactive)
24 | CCCCNC(=O)Nc1nnc(-c2ccc(OCC)cc2)o1 | -1.33% (inactive)
25 | C/C=C/c1ccc([C@H]2[C@H](CO)N[C@H]2CN(C)S(=O)(=O)c2ccccc2)cc1 | -26.8% (inactive)
